Assay outcomes (PubChem BioAssay)
FBPA Giardia inh – blocks Giardia fructose-bisphosphate aldolase activity | A8B2U2 | purified Giardia FBPA | Potency, µM (series often up to 59.6 µM), actives largely listed as inhibitors | actives 0.71% (n = 290,000); further: nearly all actives have a fitted effect of over 55% in size
Target sequence (A8B2U2 whole entry, looked up): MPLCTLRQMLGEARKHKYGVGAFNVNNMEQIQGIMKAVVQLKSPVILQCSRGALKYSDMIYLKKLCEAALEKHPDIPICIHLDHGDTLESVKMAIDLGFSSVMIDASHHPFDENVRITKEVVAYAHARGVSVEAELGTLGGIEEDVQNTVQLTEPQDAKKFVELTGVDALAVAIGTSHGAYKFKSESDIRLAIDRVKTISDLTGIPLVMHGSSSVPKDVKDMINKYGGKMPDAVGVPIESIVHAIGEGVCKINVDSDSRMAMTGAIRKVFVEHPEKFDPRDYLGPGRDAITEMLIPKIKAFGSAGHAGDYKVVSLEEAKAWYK
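Giardia FBPA (40 nM reagent) was preincubated 10 min at RT with compound (up to 57.5 uM final), then substrate plus GAPDH/TPI/NAD/arsenate coupling system with diaphorase/resazurin was added; resorufin fluorescence (525/598 nm) was read after 20 min.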
Pf growth 96h – inhibits malaria parasite growth, 96 h; actives 6.9% (n = 320,000); P. falciparum luciferase reporter growth, 96 h; Potency, µM (doses to about 28.7 µM), usual class: inhibitors
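Erythrocytes infected with luciferase-expressing P. falciparum were dispensed at 2% hematocrit and 0.05% parasitemia (final), then incubated with compounds 96 hours at 37 C in 5% CO2. Luminescence after detection reagent addition reported growth.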
Shiga toxin inh – Shiga toxin inhibition; inhibition, % at 38.7 µM; actives 9.2% (n = 290,000); AID 2315; Vero cells, Shiga toxin protein synthesis inhibition reporter; in the data active means inhibition mostly above about 28%, no sharp cut-off; inactive means mostly below about 43%
Cycloheximide cs – affects cycloheximide protein synthesis inhibition readout, counter-screen; max response, %; AID 2314; cell reporter, cycloheximide protein synthesis inhibition counterscreen; actives 12% (n = 300,000); in the data active means max response mostly above about 13%, no sharp cut-off; inactive means mostly below about 14%; further: read at 38.3 µM for the half of the compounds with a filed dose
NS1 inh – blocks influenza NS1 protein function; actives 0.4% (n = 270,000); Potency, µM (series often up to 46.1 µM); AID 2326; calls by dose curve; further: actives are rising curves; nearly all actives have a fitted effect of over 50% in size
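Read-out: OD600 growth recovery of NS1-expressing budding yeast. Cells grown overnight at 30C in -URA glucose medium, washed, resuspended and diluted 1:100 in 2% galactose assay medium, pH 6.0. Same strain lacking NS1 served as positive control.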
Pf growth 48h – P. falciparum growth inhibition at 48 hours (one generation); actives 5.9% (n = 310,000); P. falciparum luciferase growth in erythrocytes, 48 h; Potency, µM (highest dose often 28.7 µM), actives largely listed as inhibitors
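Luminescence readout; reporter = integrated firefly luciferase in P. falciparum. RBC culture at 2% hematocrit, 0.1% parasitemia final, 37 C/5% CO2; decreased signal taken as growth inhibition.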
Each line names hits and unclear results; the compound was inactive in the other large screens. The list is not random: actives were taken first. Their share in the collection is about 21%. Unless noted, the call rests on the fitted dose curve; in most records, active means well fitted curve in the direction sought with a large enough effect; inconclusive means small, poorly fitted or top-dose-only effect, or another doubt; inactive means no such curve, though single readings can be large; an effect the other way counts as inactive or inconclusive.

Cc1ccc(NC(=O)CCn2c(=S)oc3ccccc32)cc1	Pf growth 96h inconclusive (no result: NS1 inh)
Cc1ccn2cc(-c3cc4ccccc4oc3=O)nc2c1	Shiga toxin inh 76, Cycloheximide cs 44
O=C(/C=C/c1ccccc1)NCCO	none (no result: FBPA Giardia inh, Shiga toxin inh, Cycloheximide cs, NS1 inh)
CN(Cc1cccs1)C(=O)CNC(=O)c1ccco1	Cycloheximide cs 22 (no result: FBPA Giardia inh)
Cc1ccc(NC(=O)c2ccc(Cl)nc2)cc1	Shiga toxin inh 139.8, Cycloheximide cs 34.1
COc1c(CC(=O)c2cc3c(cc2O)OC(C)(C)C(O)C3)ccc2c1C=CC(C)(C)O2 (centres undefined)	none (no result: Pf growth 96h, Shiga toxin inh, Cycloheximide cs, NS1 inh, Pf growth 48h)
O=C(Cn1cc(SCc2ccc(F)cc2)c2ccccc21)N1CCOCC1	Shiga toxin inh 16.3, Cycloheximide cs 36.2
COc1ccc(C2(c3ccc(OC)cc3)NC(=O)N(CC(=O)N(C)C3CCC(C)CC3)C2=O)cc1 (centres undefined)	Pf growth 96h inconclusive, Pf growth 48h 10µM (no result: FBPA Giardia inh, Shiga toxin inh, Cycloheximide cs, NS1 inh)
Cc1cccc(NC(=O)C(=O)NCCCc2ccccc2)c1	Shiga toxin inh 51, Cycloheximide cs 50
COc1ccccc1CN1CC(C(=O)NCCc2ncccc2C)CCC1=O (centres undefined)	Pf growth 96h inconclusive
Cc1ccc(NC(=O)[C@H](C)NC(=O)C2CCN(C(=O)[C@@H](N)CC(C)C)CC2)cc1	none
COC(=O)c1c(NC(=O)CN2CCC3(O)CCCCC3C2c2ccc(F)cc2)sc(C)c1C (centres undefined)	Pf growth 96h inconclusive, NS1 inh inconclusive, Pf growth 48h 8.3µM
CCn1ncc(Br)c1C(=O)NC1CCCCCCC1	Pf growth 96h inconclusive (no result: FBPA Giardia inh)
Cc1ccccc1NC(=O)CN1CCC(NC(=O)Nc2ccccc2)CC1	Pf growth 48h inconclusive
COc1ccccc1C(=O)NCCC(=O)N1CCCCC1	none (no result: FBPA Giardia inh)
O=C(CSc1nnc(NC(=O)c2ccc(F)cc2)s1)NC1CCCC1	none
N#Cc1cccn1-c1nccc(-c2cccs2)n1	Shiga toxin inh 77, Cycloheximide cs 29 (no result: NS1 inh)
COc1ccc(N(CC(=O)NCCSCc2ccco2)S(=O)(=O)c2ccccc2)cc1Cl	Pf growth 96h inconclusive, Pf growth 48h 12µM
COc1ccc(N2Nc3n[nH]c(N)c3N2)cc1	Shiga toxin inh 58, Cycloheximide cs 43
CC1(C)CCC(NC(=O)[C@@H](N)CCC(=O)O)CC1	none (no result: Shiga toxin inh, Cycloheximide cs)
O=C(CCCN1CCC(O)(c2ccc(Cl)cc2)CC1)c1ccc(F)cc1	Pf growth 96h 6.6µM, Pf growth 48h 7.4µM
Clc1ccc2nc(-c3ccccc3)c(CN3CCOCC3)n2c1	Pf growth 96h inconclusive
Cn1nnnc1SCC(=O)N1CCOCC1	Pf growth 96h inconclusive
N#C/C(=C\c1ccc(Cl)cc1)c1nc(-c2ccco2)cs1	none
CS(=O)(=O)c1ccc2c(c1)sc1nc(=O)c(/C=C3/C=CC(=O)C(O)=C3)c(N)n12	FBPA Giardia inh inconclusive, Pf growth 96h inconclusive, Shiga toxin inh 41, Cycloheximide cs 20
C[C@@H](Cc1cccc(C(F)(F)F)c1)NCCOC(=O)c1ccccc1	none (no result: Pf growth 96h, Shiga toxin inh, Cycloheximide cs, NS1 inh, Pf growth 48h)
COCCCN1C(=O)c2ccc(C(=O)Nc3ccc(OC)cc3)cc2C1=O	Pf growth 96h inconclusive, Cycloheximide cs 15 (no result: Pf growth 48h)
COc1ccc(Br)cc1/C=C(\C(=O)O)c1ccc(S(=O)(=O)N2CCCCC2)s1	none (no result: FBPA Giardia inh, Shiga toxin inh, Cycloheximide cs, NS1 inh)
Cc1c(C(=O)Nc2ccc(F)c(F)c2)oc2ccc(S(=O)(=O)N3CCCCC3)cc12	Pf growth 48h 13µM (no result: Pf growth 96h)
COC(=O)c1ccc(Nc2cc(C)nc3ccc(C)cc23)cc1	Pf growth 96h inconclusive, Pf growth 48h inconclusive
COc1cc(NS(=O)(=O)c2ccc(NC(=S)NC(=O)c3sc4ccccc4c3Cl)cc2)nc(OC)n1	Pf growth 96h 12µM
COc1ccccc1-n1c(SCC(=O)NCC2CCCO2)nc2c([nH]c3ccccc32)c1=O (centres undefined)	none (no result: FBPA Giardia inh)
Cn1cc(S(=O)(=O)N2CCOCC2)cc1C(=O)NCc1ccccc1Cl	Pf growth 96h inconclusive
C=Cn1cc[n+](CC(=O)c2ccc(OC)cc2)c1	Pf growth 96h inconclusive, Pf growth 48h inconclusive
Cc1cccc(-n2ccnc2SCC(=O)c2c(N)n(C3CC3)c(=O)[nH]c2=O)c1C	Pf growth 96h inconclusive (no result: FBPA Giardia inh, Shiga toxin inh, Cycloheximide cs, NS1 inh)
COc1cc(/C=N/NC(=O)c2cc(C3CC3)[nH]n2)ccc1O	Cycloheximide cs 16
COc1cccc(NC(=O)c2oc3ccccc3c2NC(C)=O)c1	Shiga toxin inh 47, Cycloheximide cs 37
COc1ccc(N2CCC(CNC(=S)Nc3cc(C)cc(C)c3)C2)cc1 (centres undefined)	Pf growth 96h inconclusive, Pf growth 48h 9.3µM
